# Source: PubChem BioAssay AID1508601 (ICCB-Longwood Screening Facility, Harvard Medical School, 2020)
# About 85 (1%) of roughly 5,700 compounds were called active. No stated cut-off is given here; in the data, active means p53-positive nuclei above about 36% (passing the limit was not always enough); inactive means the rest. Many of the other results were omitted from the sample, so actives are more common in it than they were.
# What was measured:
# [1] = nuclear p53 accumulation, HPV+ cells – imaging, p53-positive nuclei imaging, 24 h, 48 h (AID 1508601); settings: 24/48 h
# [2] = biological target: Cellular tumor antigen p53 (Homo sapiens) (UniProt P04637); assay: as above; settings: 24/48 h, stronger effect = higher value
# [3] = measured here: cell number at 24 h, concentration not given here
# [4] = measured here: cell number at 48 h, concentration not given here
# [5] = measured here: p53 positive nuclei at 24 h, concentration not given here
# [6] = measured here: cell number at 24 h, Library stock concentration: 10 mM
# [7] = measured here: cell number at 48 h, Library stock concentration: 10 mM
# [8] = Library stock concentration: 10 mM
# [9] = measured here: p53 positive nuclei at 24 h, Library stock concentration: 10 mM
# Cellular tumor antigen p53 (Homo sapiens), sequence (P04637 whole entry, looked up): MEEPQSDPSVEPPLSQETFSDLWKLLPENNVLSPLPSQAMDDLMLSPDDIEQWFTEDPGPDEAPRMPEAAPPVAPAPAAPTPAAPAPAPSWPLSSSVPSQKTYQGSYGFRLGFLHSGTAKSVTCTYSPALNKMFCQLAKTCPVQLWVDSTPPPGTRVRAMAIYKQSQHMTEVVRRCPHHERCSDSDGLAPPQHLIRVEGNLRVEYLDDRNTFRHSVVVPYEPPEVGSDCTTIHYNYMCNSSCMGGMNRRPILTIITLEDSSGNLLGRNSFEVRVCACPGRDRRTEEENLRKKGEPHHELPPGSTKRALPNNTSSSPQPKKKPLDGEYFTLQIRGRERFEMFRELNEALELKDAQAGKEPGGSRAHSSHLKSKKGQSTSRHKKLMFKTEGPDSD
smiles,measurement,setting,value
CO[C@H]1[C@H](O)[C@@H](O[C@H]2CC[C@]3(C=O)C4CC[C@]5(C)[C@@H](C6=CC(=O)OC6)CC[C@]5(O)C4CC[C@@H]3C2)O[C@@H](C)[C@@H]1O (stereo partly specified),"nuclei count, normalised",[1]; [3],35.5%
same,"nuclei count, normalised",[1]; [4],25.2%
same,"p53-positive nuclei, normalised",[2]; concentration not given here,50.3% (active)
same,"p53-positive nuclei, normalised",[2]; [5],2.96%
C[C@@H]1O[C@@H](O[C@H]2CC[C@]3(C=O)C4CC[C@]5(C)[C@@H](C6=CC(=O)OC6)CC[C@]5(O)C4CC[C@]3(O)C2)[C@H](O)[C@H](O)[C@H]1O (stereo partly specified),"nuclei count, normalised",[1]; [3],35.2%
same,"nuclei count, normalised",[1]; [4],23.7%
same,"p53-positive nuclei, normalised",[2]; concentration not given here,28.5% (inactive)
same,"p53-positive nuclei, normalised",[2]; [5],2.41%
CC1OC(O[C@H]2CC[C@@]3(C)[C@@H](CC[C@@H]4[C@H]3CC[C@]3(C)[C@@H](C5=CC(=O)OC5)CC[C@]43O)C2)CC(O)C1O (stereo partly specified),"nuclei count, normalised","[1]; measured here: cell number at 24 h, Library stock concentration: 500 nM",65.6%
same,"nuclei count, normalised","[1]; measured here: cell number at 24 h, Library stock concentration: 1.5 uM",57.4%
same,"nuclei count, normalised","[1]; measured here: cell number at 24 h, Library stock concentration: 4.6 uM",53%
same,"nuclei count, normalised","[1]; measured here: cell number at 24 h, Library stock concentration: 13.7 uM",48.6%
same,"nuclei count, normalised","[1]; measured here: cell number at 24 h, Library stock concentration: 41 uM",45.4%
same,"nuclei count, normalised","[1]; measured here: cell number at 24 h, Library stock concentration: 123 uM",41.8%
same,"nuclei count, normalised","[1]; measured here: cell number at 24 h, Library stock concentration: 370 uM",40.1%
same,"nuclei count, normalised","[1]; measured here: cell number at 24 h, Library stock concentration: 1.111 mM",41.7%
same,"nuclei count, normalised","[1]; measured here: cell number at 24 h, Library stock concentration: 3.333 mM",42.7%
same,"nuclei count, normalised",[1]; [6],42.7%
same,"nuclei count, normalised","[1]; measured here: cell number at 48 h, Library stock concentration: 500 nM",46.8%
same,"nuclei count, normalised","[1]; measured here: cell number at 48 h, Library stock concentration: 1.5 uM",37.2%
same,"nuclei count, normalised","[1]; measured here: cell number at 48 h, Library stock concentration: 4.6 uM",33.8%
same,"nuclei count, normalised","[1]; measured here: cell number at 48 h, Library stock concentration: 13.7 uM",32.8%
same,"nuclei count, normalised","[1]; measured here: cell number at 48 h, Library stock concentration: 41 uM",29.8%
same,"nuclei count, normalised","[1]; measured here: cell number at 48 h, Library stock concentration: 123 uM",30.1%
same,"nuclei count, normalised","[1]; measured here: cell number at 48 h, Library stock concentration: 370 uM",27.4%
same,"nuclei count, normalised","[1]; measured here: cell number at 48 h, Library stock concentration: 1.111 mM",28.3%
same,"nuclei count, normalised","[1]; measured here: cell number at 48 h, Library stock concentration: 3.333 mM",30.1%
same,"nuclei count, normalised",[1]; [7],29%
same,"p53-positive nuclei, normalised",[2]; Library stock concentration: 500 nM,1.14% (inactive)
same,"p53-positive nuclei, normalised",[2]; Library stock concentration: 1.5 uM,2.17% (inactive)
same,"p53-positive nuclei, normalised",[2]; Library stock concentration: 4.6 uM,5.96% (inactive)
same,"p53-positive nuclei, normalised",[2]; Library stock concentration: 13.7 uM,13.9% (inactive)
same,"p53-positive nuclei, normalised",[2]; Library stock concentration: 41 uM,17.9% (inactive)
same,"p53-positive nuclei, normalised",[2]; Library stock concentration: 123 uM,17.3% (inactive)
same,"p53-positive nuclei, normalised",[2]; Library stock concentration: 370 uM,15.8% (inactive)
same,"p53-positive nuclei, normalised",[2]; Library stock concentration: 1.111 mM,18.6% (inactive)
same,"p53-positive nuclei, normalised",[2]; Library stock concentration: 3.333 mM,15.3% (inactive)
same,"p53-positive nuclei, normalised",[2]; [8],14% (inactive)
same,"p53-positive nuclei, normalised","[2]; measured here: p53 positive nuclei at 24 h, Library stock concentration: 500 nM",0.0832%
same,"p53-positive nuclei, normalised","[2]; measured here: p53 positive nuclei at 24 h, Library stock concentration: 1.5 uM",0.441%
same,"p53-positive nuclei, normalised","[2]; measured here: p53 positive nuclei at 24 h, Library stock concentration: 4.6 uM",2.38%
same,"p53-positive nuclei, normalised","[2]; measured here: p53 positive nuclei at 24 h, Library stock concentration: 13.7 uM",2.28%
same,"p53-positive nuclei, normalised","[2]; measured here: p53 positive nuclei at 24 h, Library stock concentration: 41 uM",1.13%
same,"p53-positive nuclei, normalised","[2]; measured here: p53 positive nuclei at 24 h, Library stock concentration: 123 uM",0.939%
same,"p53-positive nuclei, normalised","[2]; measured here: p53 positive nuclei at 24 h, Library stock concentration: 370 uM",1.03%
same,"p53-positive nuclei, normalised","[2]; measured here: p53 positive nuclei at 24 h, Library stock concentration: 1.111 mM",1.24%
same,"p53-positive nuclei, normalised","[2]; measured here: p53 positive nuclei at 24 h, Library stock concentration: 3.333 mM",1.62%
same,"p53-positive nuclei, normalised",[2]; [9],0.952%
O=c1c2cc(F)ccc2ncn1Cc1cn2ccccc2n1,"nuclei count, normalised",[1]; [3],98.7%
same,"nuclei count, normalised",[1]; [4],106%
same,"p53-positive nuclei, normalised",[2]; concentration not given here,-0.262% (inactive)
same,"p53-positive nuclei, normalised",[2]; [5],-0.23%
CCCCC/C=C\C/C=C\C/C=C\C/C=C\CCCC(=O)NC,"nuclei count, normalised",[1]; [3],104%
same,"nuclei count, normalised",[1]; [4],99.6%
same,"p53-positive nuclei, normalised",[2]; concentration not given here,0.0321% (inactive)
same,"p53-positive nuclei, normalised",[2]; [5],-0.0963%
CCn1cnc2c(Nc3cccc(Cl)c3)nc(NC3CCCCC3N)nc21 (stereo unspecified),"nuclei count, normalised","[1]; measured here: cell number at 24 h, Library stock concentration: 80 uM",108%
same,"nuclei count, normalised","[1]; measured here: cell number at 24 h, Library stock concentration: 400 uM",103%
same,"nuclei count, normalised","[1]; measured here: cell number at 24 h, Library stock concentration: 2 mM",91.4%
same,"nuclei count, normalised",[1]; [6],32.2%
same,"nuclei count, normalised","[1]; measured here: cell number at 48 h, Library stock concentration: 80 uM",110%
same,"nuclei count, normalised","[1]; measured here: cell number at 48 h, Library stock concentration: 400 uM",104%
same,"nuclei count, normalised","[1]; measured here: cell number at 48 h, Library stock concentration: 2 mM",98.2%
same,"nuclei count, normalised",[1]; [7],21.9%
same,"p53-positive nuclei, normalised",[2]; Library stock concentration: 80 uM,-0.102% (inactive)
same,"p53-positive nuclei, normalised",[2]; Library stock concentration: 400 uM,-0.0205% (inactive)
same,"p53-positive nuclei, normalised",[2]; Library stock concentration: 2 mM,0.0322% (inactive)
same,"p53-positive nuclei, normalised",[2]; [8],61.8% (active)
same,"p53-positive nuclei, normalised","[2]; measured here: p53 positive nuclei at 24 h, Library stock concentration: 80 uM",0.0806%
same,"p53-positive nuclei, normalised","[2]; measured here: p53 positive nuclei at 24 h, Library stock concentration: 400 uM",0.000598%
same,"p53-positive nuclei, normalised","[2]; measured here: p53 positive nuclei at 24 h, Library stock concentration: 2 mM",0.126%
same,"p53-positive nuclei, normalised",[2]; [9],48.5%
CCCCCCCCCCCCCCCCOC[C@H](COP(=O)([O-])OCC[N+](C)(C)C)OC(C)=O,"nuclei count, normalised",[1]; [3],107%
same,"nuclei count, normalised",[1]; [4],107%
same,"p53-positive nuclei, normalised",[2]; concentration not given here,-0.0025% (inactive)
same,"p53-positive nuclei, normalised",[2]; [5],-0.0227%
CCCCC/C=C\C/C=C\C/C=C\C/C=C\CCCC(=O)NC(CO)CO,"nuclei count, normalised",[1]; [3],103%
same,"nuclei count, normalised",[1]; [4],109%
same,"p53-positive nuclei, normalised",[2]; concentration not given here,0.067% (inactive)
same,"p53-positive nuclei, normalised",[2]; [5],-0.135%
CC1CN(Cc2ccc(F)cc2)CCN1C(=O)COc1ccc(Cl)cc1NC(N)=O (stereo unspecified),"nuclei count, normalised","[1]; measured here: cell number at 24 h, Library stock concentration: 46 uM",113%
same,"nuclei count, normalised","[1]; measured here: cell number at 24 h, Library stock concentration: 278 uM",111%
same,"nuclei count, normalised","[1]; measured here: cell number at 24 h, Library stock concentration: 1.67 mM",113%
same,"nuclei count, normalised",[1]; [6],116%
same,"nuclei count, normalised","[1]; measured here: cell number at 48 h, Library stock concentration: 46 uM",112%
same,"nuclei count, normalised","[1]; measured here: cell number at 48 h, Library stock concentration: 278 uM",110%
same,"nuclei count, normalised","[1]; measured here: cell number at 48 h, Library stock concentration: 1.67 mM",112%
same,"nuclei count, normalised",[1]; [7],112%
same,"p53-positive nuclei, normalised",[2]; Library stock concentration: 46 uM,-0.174% (inactive)
same,"p53-positive nuclei, normalised",[2]; Library stock concentration: 278 uM,-0.135% (inactive)
same,"p53-positive nuclei, normalised",[2]; Library stock concentration: 1.67 mM,-0.0557% (inactive)
same,"p53-positive nuclei, normalised",[2]; [8],-0.323% (inactive)
same,"p53-positive nuclei, normalised","[2]; measured here: p53 positive nuclei at 24 h, Library stock concentration: 46 uM",0.0345%
same,"p53-positive nuclei, normalised","[2]; measured here: p53 positive nuclei at 24 h, Library stock concentration: 278 uM",-0.0826%
same,"p53-positive nuclei, normalised","[2]; measured here: p53 positive nuclei at 24 h, Library stock concentration: 1.67 mM",-0.151%
same,"p53-positive nuclei, normalised",[2]; [9],0.0332%
